In the library only some 3.4% were active in any assay of this set; here they are far more common.
GPR151 ag = activates the human receptor GPR151 | actives 1% (n = 650,000) | activation, % at 11.2 µM | AID 1508602 | PathHunter beta-arrestin GPR151 cells, luminescence | Q8TDV0; in the data active = activation above about 4.9%
Target sequence (Q8TDV0 whole entry, looked up): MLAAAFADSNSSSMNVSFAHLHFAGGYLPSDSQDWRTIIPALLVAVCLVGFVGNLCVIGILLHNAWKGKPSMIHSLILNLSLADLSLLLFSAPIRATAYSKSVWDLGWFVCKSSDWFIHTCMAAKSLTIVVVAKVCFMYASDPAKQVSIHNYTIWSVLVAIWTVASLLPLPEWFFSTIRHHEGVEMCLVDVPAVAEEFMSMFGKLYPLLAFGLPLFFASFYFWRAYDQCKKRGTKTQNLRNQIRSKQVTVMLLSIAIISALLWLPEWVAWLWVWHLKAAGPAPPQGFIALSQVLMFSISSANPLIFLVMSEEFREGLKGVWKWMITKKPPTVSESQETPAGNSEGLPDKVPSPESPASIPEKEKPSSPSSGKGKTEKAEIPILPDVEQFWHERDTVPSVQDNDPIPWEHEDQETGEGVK
TEAD-YAP block = TEAD-YAP interaction inhibition; actives 1.4% (n = 640,000); inhibition, % at 9.12 µM; AID 1259422; HEK-TIYL cells, TEAD-Gal4/YAP UAS-luciferase luminescence; in the data active = inhibition above about 32%
MITF inh = blocks human microphthalmia-associated transcription factor. AID 1259374. O75030. AlphaScreen MITF homodimerization, bead proximity signal. actives 0.91% (n = 650,000). inhibition, % at 2.6 µM; in the data active = inhibition above about 50%
FBW7 activator = activators of human E3 ligase FBW7 | Q969H0 | AlphaScreen FBW7–phospho-cyclin E peptide binding, activator screen | normalized activity (activation), % at 26.1 µM | actives 0.13% (n = 650,000) | AID 1259310; in the data active = normalized activity above about 1.9%;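 also: purified mutant Fbw7 with reduced substrate affinity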
MITF inh conf = human MITF inhibition, confirmation. AlphaScreen MITF homodimerization, biotin/His-MITF beads. shares compounds with MITF inh. inhibition, % at 2.6 µM. actives 16% (n = 4,700);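 active = inhibition above a cutoff derived from the DMSO control wells, cut at about 28% in these data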;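 also: inhibitors lower the bead chemiluminescence by keeping MITF from dimerizing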
AlphaScreen intf2 = optically interferes with AlphaScreen signal. shares compounds with MITF inh. LysRS AlphaScreen counterscreen, signal interference, triplicate. inhibition, % at 2.6 µM. actives 7.6% (n = 4,700);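 active = inhibition above a cutoff derived from the DMSO control wells, cut at about 30% in these data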
Numbers stand for hits; i = inactive; nt = no result given.

SMILES	GPR151 ag	TEAD-YAP block	MITF inh	FBW7 activator	MITF inh conf	AlphaScreen intf2
CCCC1NC(=S)N(C2CCCCC2)C1=O (stereo not given)	i	i	i	i	nt	nt
COCC(=O)NCC1CCC2(CCN(Cc3cccn3-c3ccc(Cl)cn3)CC2)O1 (stereo not given)	i	i	i	i	nt	nt
COC(=O)c1ccc(CSc2nccc3c(OC)cccc23)o1	i	i	i	i	nt	nt
COc1cc(CN2CCC(N3CCN(C)CC3)CC2)cc(OC)c1OC	i	i	87	i	i	i
Cc1ccc(S(=O)(=O)NC(C)C(=O)Nc2ccc(C(F)(F)F)cc2)cc1 (stereo not given)	i	i	i	i	nt	nt
O=C1CSc2ccc(S(=O)(=O)N3CCCC3)cc2N1	i	i	116	i	i	i
OCCC1CN(Cc2cccc3cnccc23)CCN1CCc1ccccc1 (stereo not given)	i	i	i	i	nt	nt
CN(CC(=O)Nc1cccc(F)c1)CC(=O)Nc1ccccc1Oc1ccccc1	i	i	70.5	i	i	i
Cc1ccc(/C=c2\sc3ncnn3c2=O)o1	i	i	61	i	i	i
Cc1ccccc1NC(=O)c1ccccc1N(Cc1ccccc1)S(C)(=O)=O	i	i	55.5	i	i	i
CCN1C=CC(=C(/C=C2\C=CC=CC2=O)CS(=O)(=O)O)C=C1	i	i	64.7	i	i	i
COc1cc(OC)cc(C(=O)N2CCN(Cc3ccc(OC)c(OC)c3)CC2)c1	i	i	i	i	nt	nt
CSCc1csc(NC(=O)c2ccc(F)c(F)c2)n1	i	i	i	i	nt	nt
COc1ccc(-c2csc(NC(=O)CC3Sc4ccccc4NC3=O)n2)cc1 (stereo not given)	i	i	i	i	nt	nt
COc1ccc2c(c1)CCc1c(C(=O)Nc3cccc(C(C)=O)c3)noc1-2	i	i	i	i	nt	nt
CCOC(=O)c1c(NC(=O)CN2CCN(C)CC2)sc2c1CC(C)(C)NC2(C)C	i	i	53	i	i	i
O=C(COC(=O)c1ccc(O)cc1)NC1CCCCC1	i	i	58.5	i	i	i
COCCCNCCCOc1ccc(OCc2ccccc2)cc1	i	i	54.3	i	i	i
O=[N+]([O-])c1ccccc1N1CCN(S(=O)(=O)c2cccc(C(F)(F)F)c2)CC1	i	i	i	i	nt	nt
COc1ccc(CN2CCN(Cc3ccc(C(F)(F)F)cc3)CC2)c(OC)c1OC	i	i	78	i	i	i
O=C(Nc1ccc(F)cc1)c1cc(S(=O)(=O)NCc2ccco2)ccc1F	i	i	i	i	nt	nt
O=C(O)CN1C(=O)/C(=C/c2ccc(SCc3ccco3)o2)SC1=S	i	i	i	i	nt	nt
COc1ccc(C(=O)CC(=O)c2ccccc2O)cc1	i	i	i	i	nt	nt
O=C(CN1CCCCCC1)Nc1c2c(nc3c1CCC3)CCCC2	i	i	58	i	i	i
CC(=O)Nc1cccc(NC(=O)/C=C/c2ccccc2)c1	i	i	i	i	nt	nt
SMILES	GPR151 ag	TEAD-YAP block	MITF inh	FBW7 activator	MITF inh conf	AlphaScreen intf2
CCOc1ccc(-c2noc(CCC(=O)NC)n2)cc1OC	i	i	i	i	nt	nt
O=S(=O)(NCC(c1ccc(F)cc1)N1CCOCC1)c1ccc2c(c1)OCCO2 (stereo not given)	i	i	55	i	i	i
O=C(N/N=C/C=C\c1ccco1)c1ccccn1	i	i	101	i	94	69
OCC(O)CN1CCN(C(c2ccccc2)c2ccccc2)CC1 (stereo not given)	i	i	i	i	nt	nt
O=[N+]([O-])c1ccccc1OCCOCCn1cnc2ccccc21	i	i	88	i	i	i
Cn1c(N)c(C(=O)COC(=O)CCc2nc3ccccc3c(=O)[nH]2)c(=O)n(C)c1=O	i	i	i	i	nt	nt
OC(CNNc1c(F)c(F)cc(F)c1F)COc1ccccc1 (stereo not given)	i	i	58.4	i	i	i
COc1ccc(CN2CCCC(C(=O)N3CCCC3)C2)c(OC)c1OC (stereo not given)	i	i	93.2	i	i	i
COc1ccc(CCNc2nc(-c3ccc(OC)nc3)nc3nc[nH]c23)cc1	i	i	i	i	nt	nt
CCCOc1ccc(C2Oc3ccc(Br)cc3C3CC(c4ccc(Cl)cc4)=NN32)cc1 (stereo not given)	i	i	74	i	i	i
CC(=O)Nc1cccc(NC(=O)CSc2ccc(-c3ccccn3)nn2)c1	i	i	84	i	79	100
COc1ccc(/C=N/Nc2nncc(-c3ccccc3)n2)cc1Br	i	i	64.7	i	i	i
CCOC(=O)/C(=C\c1ccccc1OCC)NC(=O)c1ccccc1	i	i	i	i	nt	nt
CCOc1ccccc1N/C(SCc1cccc(F)c1)=C(/C#N)C(=O)NCc1cccs1	i	i	i	i	nt	nt
O=C(CCc1nnc(Cc2cccc(C(F)(F)F)c2)o1)NCCc1ccco1	i	i	i	i	nt	nt

Screens as filed in PubChem.
